Records with an inconclusive call do not appear. Active and inactive are the calls of the source. The calls were made as follows, unless noted: active = hit-call score of the fitted dose curve at least 0.9, where 1 is the maximum; inactive = score below 0.9.
Tests used:
[1] = biological target: Estrogen receptor (Homo sapiens) (UniProt P03372); experiment: CCTE_Deisenroth_AIME_384WELL_LUC_Active: CCTE's 384-well Estrogen Receptor Transactivation Assay with AIME metabolic competence (ERTA luciferase; metabolism positive), Deisenroth Lab (AID 2284030; active = hit-call score of the fitted dose curve at least 0.9, where 1 is the maximum)
In short: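 Estrogenic luciferase signal in VM7Luc4E2 cells is measured at 24 hour, after chemicals have been preconditioned 2 hours with PB/BNF-induced rat hepatic S9 in alginate. Gain of signal is fitted relative to 17beta-estradiol, across 0.002 - 200 uM.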

[2] = CCTE_Shafer_MEA_dev_per_burst_spike_percent: CCTE's Neural Network Formation Assay for Percent of Spikes in a Burst, Shafer Lab (AID 2284032)
In short: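 Value is trapezoidal AUC over recordings on days 5, 7, 9 and 12 of the well-mean fraction of spikes falling in single-electrode bursts; rat cortical cultures exposed continuously from plating, treatment renewed DIV 5 and 9, fitted downward against DMSO.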

[3] = CCTE_Shafer_MEA_acute_burst_duration_mean: CCTE's Neural Acute Assay for Mean Burst Duration, Shafer Lab (AID 2284014);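 also: hits are decreases in mean burst duration relative to DMSO controls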
In short: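 Mean burst duration was compared between a 40 min baseline and a 40 min recording in the presence of compound (0.03-40 uM, 37 C), giving percent change per well. Cultures were rat cortical neurons at DIV 13 or 15; wells needed ≥10 active electrodes.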

[4] = CCTE_Shafer_MEA_acute_per_burst_spike_number_mean: CCTE's Neural Acute Assay for Average Number of Spikes Per Burst, Shafer Lab (AID 2284015);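 also: hits are decreases in mean spikes per burst versus baseline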
In short: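 Percent change in mean spikes per single-electrode burst is compared between a 40 min baseline and a 40 min recording with compound (0.03-40 uM). Cultures were rat cortical neurons on MEA plates at DIV 13 or 15, recorded at 37 C, with DMSO as the negative control.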

[5] = CCTE_Shafer_MEA_acute_interburst_interval_mean: CCTE's Neural Acute Assay for Mean Interburst Interval, Shafer Lab (AID 2284016);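 also: percent change of mean interburst interval versus each well's own pre-dose baseline; curves fitted for decrease in interburst interval relative to DMSO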
In short: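 Percent change in mean single-electrode interburst interval was calculated per well from 40 min recordings before and after compound (0.03-40 uM). Recordings were made at 37 C on rat cortical cultures at DIV 13 or 15, with spikes detected at 8x rms threshold.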

[6] = CCTE_Shafer_MEA_acute_burst_percentage_mean: CCTE's Neural Acute Assay for Percentage of Spikes in a Burst, Shafer Lab (AID 2284017)
In short: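 Well-level mean burst percentage from a 40-min recording after compound (0.03-40 uM) expressed as percent change from a 40-min baseline at 37C. Cultures: primary rat cortical neurons on MEA, dosed on DIV 13 or 15; fitted downward relative to DMSO.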

[7] = CCTE_Shafer_MEA_acute_per_network_burst_spike_number_mean: CCTE's Neural Acute Assay for Average Number of Spikes in a Network Burst, Shafer Lab (AID 2284019)
In short: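 Percent change from baseline in mean spikes per network burst, spikes detected at 8x rms noise. Each compound at 0.03-40 uM in at least three wells of rat cortical cultures, recorded 40 min before and 40 min during exposure.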

[8] = CCTE_Shafer_MEA_acute_per_network_burst_spike_number_std: CCTE's Neural Acute Assay for Standard Deviation of Number of Spikes in a Network Burst, Shafer Lab (AID 2284020);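 also: fitted for decrease in spike-number SD versus DMSO so actives lower it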
In short: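 Endpoint: percent change from 40 min baseline in standard deviation of spikes per network burst, after 40 min compound exposure (0.03-40 uM, 37 C). Cortical rat neurons on MEA at DIV 13 or 15; spikes detected at 8x rms noise, 300-5000 Hz band-pass.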

[9] = CCTE_Shafer_MEA_acute_per_network_burst_electrodes_number_mean: CCTE's Neural Acute Assay for Mean Number of Electrodes in a Network Burst, Shafer Lab (AID 2284021);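 also: curves fitted for decreases only so hits reduce electrodes per burst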
In short: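 Percent change from baseline in average electrode count per network burst, rat cortical cultures on 48-well MEAs; 40-min recordings each side of exposure, DIV 13 or 15; threshold 8x rms noise; DMSO as negative control.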

[10] = CCTE_Shafer_MEA_acute_network_burst_percentage: CCTE's Neural Acute Assay for Percentage of Network Bursts, Shafer Lab (AID 2284022);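 also: rat primary cortical neuron networks on multiwell MEA recorded 40 min; curves fitted for loss so actives lower network burst percentage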
In short: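 On DIV 13 or 15, at least three wells of rat cortical neurons per compound are dosed at 0.03-40 uM. Spontaneous firing is detected at 8x rms noise for 40 min before and after dosing at 37 C. The percent change in network-burst spike share is reported.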

[11] = CCTE_Shafer_MEA_acute_cross_correlation_area: CCTE's Neural Acute Assay for Area of Cross Correlation, Shafer Lab (AID 2284024);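 also: area under pooled inter-electrode spike cross-correlation near zero lag as percent change from own baseline; curves fitted for loss of cross-correlation area so actives lower synchrony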
In short: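 Extracellular recordings from cultured rat cortical neurons measure network synchrony as cross-correlation area; each well's post-compound value (0.03-40 uM, 40 min) is compared with its own 40 min baseline to give percent change.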

[12] = CCTE_Shafer_MEA_acute_cross_correlation_HWHM: CCTE's Neural Acute Assay for Cross Correlation at Half Width at Half Maximum, Shafer Lab (AID 2284026);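 also: spontaneous network firing of rat primary cortical neurons on multiwell microelectrode arrays; percent change per well from pre-dose baseline in spike cross-correlogram half width; hits are a decrease in cross-correlogram half width relative to DMSO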
In short: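 Percent change in cross-correlogram half width at half maximum, narrower meaning more synchrony, was derived per well from paired 40-min recordings before and during exposure to 0.03-40 uM compound in rat cortical cultures at 37 C.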

[13] = CCTE_Shafer_MEA_acute_synchrony_index: CCTE's Neural Acute Assay for Synchrony, Shafer Lab (AID 2284027);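 also: network synchrony index of spontaneous spiking in primary rat cortical neurons on MEAs; fitted for loss of signal so actives lower synchrony relative to DMSO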
In short: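 The synchrony index is taken as percent change per well between a 40 min baseline and a 40 min recording with compound (0.03–40 uM), at 37C. Rat cortical cultures on multiwell MEAs at DIV 13 or 15, spike threshold 8× rms noise.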

[14] = CCTE_Shafer_MEA_acute_burst_percentage_std: CCTE's Neural Acute Assay for Standard Deviation of Burst Percentage, Shafer Lab (AID 2284018);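 also: fitted in the negative direction so actives lower burst percentage SD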
In short: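 Value is percent change from baseline in the across-electrode SD of spikes-in-bursts percentage, wells with >/= 10 active electrodes. Acute 40-min exposure to 0.03-40 uM on DIV 13 or 15 rat cortical cultures, recorded at 37 C after 40-min baseline.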

Chain of Estrogen receptor (Homo sapiens) (P03372 whole entry, looked up): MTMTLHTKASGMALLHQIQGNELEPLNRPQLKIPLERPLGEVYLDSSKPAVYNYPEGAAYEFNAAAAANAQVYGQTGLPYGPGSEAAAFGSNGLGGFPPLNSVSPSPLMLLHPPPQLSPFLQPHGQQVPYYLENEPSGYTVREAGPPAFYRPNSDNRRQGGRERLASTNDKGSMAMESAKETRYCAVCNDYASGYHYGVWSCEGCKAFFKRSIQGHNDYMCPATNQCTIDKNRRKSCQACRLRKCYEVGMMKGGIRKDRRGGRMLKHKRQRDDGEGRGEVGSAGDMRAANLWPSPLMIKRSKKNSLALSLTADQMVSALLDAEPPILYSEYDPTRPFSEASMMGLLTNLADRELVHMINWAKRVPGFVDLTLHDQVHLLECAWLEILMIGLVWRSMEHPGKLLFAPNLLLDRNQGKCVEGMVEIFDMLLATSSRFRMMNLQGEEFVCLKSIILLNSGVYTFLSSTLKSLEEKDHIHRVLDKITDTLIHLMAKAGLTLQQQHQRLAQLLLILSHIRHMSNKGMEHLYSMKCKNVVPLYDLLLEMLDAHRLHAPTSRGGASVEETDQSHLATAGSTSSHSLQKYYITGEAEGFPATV

## CC1=NN(c2cc(S(=O)(=O)O)ccc2Cl)C(=O)C1N=Nc1ccccc1 (stereo not given)
[1]
  outcome: inactive

## NC(CO)(CO)CO
[1]
  outcome: inactive

## O=C1C(N(CO)C(=O)NCO)N(CO)C(=O)N1CO (stereo not given)
[1]
  outcome: inactive

## CC1(C)S[C@@H]2[C@H](NC(=O)COc3ccccc3)C(=O)N2[C@H]1C(=O)O
[2]
  outcome: inactive

## CCN(CCC#N)c1ccc(N=Nc2c(Cl)cc([N+](=O)[O-])cc2Cl)cc1
[1]
  outcome: inactive

## Nc1ccc(N)c(Cl)c1
[3]
  outcome: inactive
[4]
  outcome: inactive
[5]
  outcome: inactive
[6]
  outcome: inactive
[7]
  outcome: inactive
[8]
  outcome: inactive
[9]
  outcome: inactive
[10]
  outcome: inactive
[11]
  outcome: inactive
[12]
  outcome: inactive
[13]
  outcome: inactive

## CCO[Si](C)(OCC)OCC
[3]
  outcome: inactive
[4]
  outcome: inactive
[5]
  outcome: inactive
[6]
  outcome: inactive
[14]
  outcome: inactive
[7]
  outcome: inactive
[8]
  outcome: inactive
[9]
  outcome: inactive
[10]
  outcome: inactive
[11]
  outcome: inactive
[12]
  outcome: inactive
[13]
  outcome: inactive

## O=C(c1ccccc1)C1CCC1
[1]
  outcome: inactive

## Cc1ccc(C(C)c2ccc(C)c(C)c2)cc1C
[1]
  AC50: 16 µM (active)
